Screens (PubChem)
In the library only some 1.9% were active in any assay of this set; here they are far more common.
GALR2 ag: GALR2 receptor agonists, primary screen, cell-based | actives 0.48% (n = 140,000) | activation, % (no concentration beside the values) | Galanin receptor type 2 (Homo sapiens), O43603 | GALR2-expressing cells, agonist activation read-out | AID 803, 2007; in the data active = activation above about 5%, passing the limit was not always enough;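 note: 0% = vehicle buffer wells and 100% = reference agonist at full effect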
Target sequence (O43603 whole entry, looked up): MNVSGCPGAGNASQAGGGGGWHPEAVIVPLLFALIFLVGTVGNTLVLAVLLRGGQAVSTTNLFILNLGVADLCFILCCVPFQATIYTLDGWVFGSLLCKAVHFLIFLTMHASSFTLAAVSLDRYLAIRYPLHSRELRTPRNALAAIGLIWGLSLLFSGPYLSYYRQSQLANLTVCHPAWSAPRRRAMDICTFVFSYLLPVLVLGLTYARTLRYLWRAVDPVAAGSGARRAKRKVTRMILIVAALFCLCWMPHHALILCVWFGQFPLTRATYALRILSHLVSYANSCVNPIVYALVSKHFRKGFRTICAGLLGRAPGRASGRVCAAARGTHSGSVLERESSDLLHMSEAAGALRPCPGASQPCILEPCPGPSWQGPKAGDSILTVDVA
sdo1 growth: growth rescue of sdo1-depleted yeast, primary screen, S. cerevisiae, bone marrow failure model | z-score at 10 µM | S. cerevisiae sdo1-depleted JHY4D growth rescue, OD600 30 h; active compounds read high; pdr5 snq2 efflux-pump mutant strain | actives 0.21% (n = 140,000);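 active = z-score above 3 at both the 24 hr and the 30 hr optical density reads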;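 note: z-score against mean and SD of all compound wells on the same plate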
FAK inh: FAK kinase inhibitors, primary screen, biochemical; biochemical FAK kinase activity assay; inhibition, %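 (tested at 7 µM)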; Focal adhesion kinase 1 (Homo sapiens), Q05397; actives 0.84% (n = 97,000); in the data active = inhibition above about 19%;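 note: 0% = DMSO and 100% = reference compound high control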
S1P2 antag: human S1P2 receptor antagonists, primary screen, cell-based | AID 736, 2007 | cell-based S1P2 antagonist assay, inhibition at 5 uM | inhibition, % at 5 µM | actives 0.21% (n = 97,000); in the data active = inhibition above about 45%;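 note: CRE beta-lactamase reporter cells expressing human S1P2 stimulated with S1P; 0% = agonist at EC80 alone and 100% = agonist plus reference antagonist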
S1P2 ag: S1P2 receptor agonists, primary screen, cell-based. Sphingosine 1-phosphate receptor 2 (Homo sapiens), O95136. S1P2-expressing cell line, agonist reporter read-out. activation, % at 4.5 µM. actives 0.46% (n = 97,000); in the data active = activation above about 16%;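 note: 0% = vehicle low control and 100% = maximal reference agonist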
GALR2 blocker: GALR2 antagonists in receptor-expressing cells, primary screen | inhibition, % at 4 µM | AID 828, 2007 | antagonist mode | Galanin receptor type 2 (Homo sapiens), O43603 | actives 0.39% (n = 140,000); in the data active = inhibition above about 27%;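 note: cells stimulated with galanin 1-16 at roughly its EC80; 0% = agonist challenge control and 100% = basal control without agonist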
GALR2 ag confirm: GALR2 agonists, retest of hits, confirmation, cell-based. shares compounds with GALR2 ag. GALR2-expressing cells, agonist activation. activation, % at 5.6 µM. actives 10% (n = 460). AID 864, 2007; in the data active = activation above about 8.4%;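 note: 0% = buffer-only vehicle wells and 100% = full reference agonist response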
BLA act counter: activators of NFAT-driven beta-lactamase reporter, confirmation, counter-screen for GALR2 agonist project, CHO NFAT-bla cells, FRET readout; shares compounds with GALR2 ag; beta-lactamase FRET activation; activation, % at 5.6 µM; actives 10% (n = 460); AID 865, 2007;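 active = activation above the screen-wide mean activation plus 3 SD, cut at about 8% in these data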;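 note: 0% = DMSO with PBS wells and 100% = thapsigargin positive control wells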
* = called active by the depositor; . = no result given.

SMILES	GALR2 ag	sdo1 growth	FAK inh	S1P2 antag	S1P2 ag	GALR2 blocker	GALR2 ag confirm	BLA act counter
COCCn1c(N)c(C(=O)NCc2cccs2)c2nc3ccccc3nc21	11*	-2.6	-6	-33	14	-3	5	10*
O=C(Cc1sc(-c2ccccc2Cl)nc1-c1ccccc1)Nc1ccccc1	26*	-0.79	-11	6	-6	-8	3	5
Cc1nc(SCc2cccc(F)c2)[nH]c(=O)c1C#N	154*	0.03	-3	-12	-8	1	-1	-2
Cc1ccc(-c2nc3ccccc3[nH]2)s1	-3	0.97	3	10	-2	7	.	.
Cc1ccc(OCc2nc(-c3ccccn3)n[nH]2)cc1	73*	0.53	1	-12	-2	-2	-1	-2
O=C(NNc1ccc(C2CCCCC2)cc1)C(O)(c1ccccc1)c1cccs1 (stereo not given)	13*	-1.5	3	-9	-3	8	-1	-2
O=C1NC(c2ccco2)Nc2sc3c(c21)CCN(Cc1ccccc1)C3 (stereo not given)	16*	-0.52	1	-10	9	-8	0	1
Cc1ccc2nc(-c3ccc(NS(=O)(=O)c4ccccc4)cc3)sc2c1	11*	0.16	.	.	.	-8	0	2
N/C(=N\OC(=O)Oc1ccccc1)c1cccc([N+](=O)[O-])c1	-1	-0.12	.	.	.	5	.	.
O=S(=O)(Nc1cccnc1)c1ccc(Cl)cc1	80*	-0.34	-4	12	-3	0	0	-1
Cc1nn(Cc2ccc(Cl)c(Cl)c2)c(C)c1NC(=O)c1sc2ccccc2c1Cl	-2	-0.91	-5	-2	-5	7	.	.
CC1CCC(C(C)C)C(OC(=O)CSc2n[nH]c(=O)[nH]c2=O)C1 (stereo not given)	-1	-0.72	.	.	.	9	.	.
O=C(NCc1ccccc1)c1cccc(COc2ccccc2Cl)c1	0	-1.3	-6	-7	-5	6	.	.
CCN1CCN(CCNC(=O)C2CCCN(Cc3nc(-c4cccc(Cl)c4)oc3C)C2)CC1 (stereo not given)	-3	-0.47	1	19	-3	-2	.	.
COc1cc(OC)c(/C=N/n2c(C)nnc2C)c(OC)c1	0	0.55	.	.	.	-12	.	.
N#CC(Cc1ccccc1OC(F)F)c1nc2ccccc2[nH]1 (stereo not given)	0	0.53	.	.	.	-6	.	.
CCC(C)OC1OC(CO)C(O)C(O)C1NC(C)=O (stereo not given)	1	0.98	.	.	.	-12	.	.
COC(=O)c1cc(NC(=O)CSc2nncn2C)cc(C(=O)OC)c1	16*	0.06	-1	5	-1	-5	-1	-1
CCOC(=O)c1cc2c(=O)n3cccc(C)c3nc2n(Cc2ccco2)c1=NC(=O)c1cccnc1	0	-0.29	6	-16	3	9	.	.
CC1CCCN(c2c([N+](=O)[O-])c(=O)oc3ccccc23)C1 (stereo not given)	28*	-0.6	4	24	-4	-5	0	1
CCN(CC)c1ccc(/C=C/c2nc3ccccc3s2)cc1	17*	-1	-5	66*	13	26	5	6
N#C/C(=C\c1c(N2CCCCCC2)nc2ccccn2c1=O)C(=O)NC1CCS(=O)(=O)C1 (stereo not given)	8.9*	-0.25	.	.	.	-20	0	0
CC1CN(Cc2cc(=O)[nH]c(C(C)C)n2)CC(C)O1 (stereo not given)	46*	0.94	3	0	0	-11	-1	0
CC1(C)C(=O)Nc2ccccc2N1C(=O)COC(=O)c1ccc(Cl)c(S(=O)(=O)NCc2ccccc2)c1	0	-0.05	0	-6	-3	-1	.	.
